According to PubChem BioAssay (NCATS):
Results filed as inconclusive are left out. Values without a mark were called inactive. Calls follow the shape of the full dose curve.

Experiment: Cell Viability - MRC5 (AID 434);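 also: potency reflects cytotoxicity seen as loss of intracellular ATP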
Conditions: MRC5 lung fibroblast viability, qHTS
Source text: NIH Chemical Genomics Center [NCGC]
NIH Molecular Libraries Screening Centers Network [MLSCN]
National Institutes of Environmental Health Sciences [NIEHS]
National Toxicology Program [NTP]
We have developed a 1536-well cell-based assay for quantitative high throughput screening (qHTS) against a number of cell lines to determine in vitro cytotoxicity of small molecules. This particular assay uses the MRC5 cell line which is derived from normal human lung fibroblasts.
NCGC Assay Protocol Summary:
The CellTiter-Glo luminescent cell viability assay (Promega) is a homogeneous method to measure the number of viable cells in culture. The end point readout of this assay is based on quantitation of intracellular ATP, an indicator of metabolic activity, using the luciferase reaction. Luciferase catalyzes the oxidation of beetle Luciferin to oxyluciferin and light in the presence of ATP. The luminescent signal is proportional to amount of ATP present.
Using the CellTiter-Glo luminescent cell viability assay, the amount of cellular ATP was measured in the MRC5 cell line with complete culture medium following compound treatment for 40 hours. The assay was performed in opaque white Kalypsys 1536-well plates. In the screen, tamoxifen and doxorubicin were used as positive controls. Library compounds were measured for their ability to cause acute toxicity in the cell line, as reflected by a decrease in intracellular ATP levels, in a concentration-dependent manner. Data were normalized to the controls for basal activity (DMSO only) and 100% inhibition (100 uM tamoxifen). AC50 values were determined from concentration-response data modeled with the standard Hill equation.
qHTS protocol for CellTiter Glo MRC5 cellular assay
[Step] [Parameter] [Value] [Description]
1. Reagent; 5 uL; 1500 MRC5 cells/well
2. Time; 5 hr; 37 °C incubation
4. Controls; 23 nL; Tamoxifen 0.34 uM to 100 uM & Doxorubicin 0.02 nM to 100 uM
5. Time; 40 hr; 37 °C incubation
6. Reagent; 5 uL; CellTiter Glo reagent
7. Time; 20 min; Room Temperature
8. Detection; Luminescence; Viewlux plate reader
Keywords: cell viability, cytotoxicity, MRC5 cell line, luminescence, NTPHTS, NTPHTS_NCGC, NIEHS, EPA, DSSTox, MLSMR, MLSCN, NIH Roadmap, qHTS, NCGC
Potency is read from the fitted curve at half-maximal effect.

SMILES	Potency
O=[N+]([O-])c1ccc(CCO)cc1	> 92 µM
C1CCCC1	> 92 µM
CC(=O)CC(C)C	> 92 µM
Cc1cccc(C)c1[N+](=O)[O-]	> 92 µM
CC(=O)c1ccccn1	> 92 µM
Cc1nc2ccc(Cl)cc2[nH]1	> 92 µM
Cc1ccc(C)cc1	> 92 µM
Cc1ccccc1Br	> 92 µM
COc1ccc(N)c(C)c1	> 92 µM
Cc1cccc(C(=O)O)c1[N+](=O)[O-]	> 92 µM
O=C(Cl)c1c(Cl)cccc1Cl	> 92 µM
Nc1ccc(Cl)cc1[N+](=O)[O-]	> 92 µM
CNC(=O)N(c1ccccc1)c1ccccc1	> 92 µM
NC=O	> 92 µM
O=[N+]([O-])c1cccc(Cl)c1	> 92 µM
Cc1ccccc1C#N	> 92 µM
c1ccc2c(c1)ccc1ncccc12	> 92 µM
Cc1ccc(S(=O)(=O)NC2CCCCC2)cc1	> 92 µM
O=C(O)c1c(Cl)cccc1Cl	> 92 µM
CN(C)c1cccc(O)c1	> 92 µM

SMILES	Potency
CC(=O)Nc1ccc(N)cc1	> 92 µM
O=[N+]([O-])c1cccc(C(F)(F)F)c1	> 92 µM
CCN(C(=O)N(CC)c1ccccc1)c1ccccc1	> 92 µM
Cc1c(C(=O)O)cccc1[N+](=O)[O-]	> 92 µM
CCCC(Cl)CCCC(Cl)CCC(Cl)CCC(Cl)CCC(Cl)CCCC(Cl)CCC (stereo not given)	> 92 µM
CCC(C)O (stereo not given)	> 92 µM
CC/C=C1/OC(=O)c2ccccc21	> 92 µM
CC(C)(O)CCC(C)(C)O	> 92 µM
C(=C/c1ccccc1)/c1ccccc1	> 92 µM
CC(=O)Nc1ccc(C)cc1	> 92 µM
Nc1ccccc1S(=O)(=O)O	> 92 µM
O=C1NC(=O)c2cc([N+](=O)[O-])ccc21	> 92 µM
CCCCCCC=O	> 92 µM
COc1ccccc1[N+](=O)[O-]	> 92 µM
CC1CCCO1 (stereo not given)	> 92 µM
COc1ccc(N)c(OC)c1	> 92 µM
C[C@@H]1O[C@@H](O[C@@H]2[C@@H](O)[C@H](OCCc3ccc(O)c(O)c3)O[C@H](CO[C@@H]3O[C@H](CO)[C@@H](O)[C@H](O)[C@H]3O)[C@H]2OC(=O)/C=C/c2ccc(O)c(O)c2)[C@H](O)[C@H](O)[C@H]1O	> 92 µM
Cc1ccc(Cl)cc1N	> 92 µM
Cc1ccc(C)c(O)c1	> 92 µM
C/C=C1\CC2C=CC1C2 (stereo not given)	> 92 µM
